Screening results from PubChem.
FadD28 FP inh – inhibitors of Mycobacterium tuberculosis FadD28 bisubstrate binding; FadD28 bisubstrate probe binding, fluorescence polarization; inhibition, % at 12.5 µM; actives 0.22% (n = 360,000); AID 588549; in the data active = inhibition above about 8.5%, passing the limit was not always enough
BioA inh – blocks M. tuberculosis BioA enzyme activity; purified M. tuberculosis BioA enzyme, plate reader; inhibition, % at 9.99 µM; actives 0.096% (n = 360,000); AID 602481; in the data active = inhibition above about 40%
TcdB GH inh – inhibitors of Clostridioides difficile toxin B glycohydrolase | TcdB glycohydrolase enzymatic assay, plate reader | inhibition, % at 9.99 µM | actives 0.24% (n = 350,000); in the data active = inhibition above about 10%
BH1578 lux ind – quorum light induction in luxS cqsA deficient V. cholerae; activation, % at 18.7 µM; V. cholerae BH1578 lux reporter, luminescence, 6 h; actives 0.16% (n = 350,000); AID 588436; in the data active = activation mostly above about 9.7%, no sharp cut-off
A number is an active result; – = inactive; · = not tested or not shown; ! = not active in a repeat. The list is not random: actives were taken first. Their share in the collection is about 0.54%.

SMILES	FadD28 FP inh	BioA inh	TcdB GH inh	BH1578 lux ind
CCC(=O)Nc1ccc2c(c1)OC[C@@H](C)N(C(=O)Cc1ccccn1)C[C@@H](C)[C@@H](OC)CN(C)C2=O	·	–	–	·
COc1ccc(NC(=O)N(C)C[C@H]2Oc3ccc(N(C)C)cc3CC(=O)N([C@H](C)CO)C[C@@H]2C)cc1	·	–	–	·
NS(=O)(=O)c1ccc(Nc2nc(-c3ccc(O)cc3O)cs2)cc1	40	·	·	–
COc1ccc(N2Cc3ccc(OC)c(OC)c3C2=O)cc1	–	–	–	–
O=c1ncn(-c2cccc([N+](=O)[O-])c2)c2ccccc12	–	–	–	–
O=C(O)c1ccc(N=N/C(=N\Nc2ccc(C(=O)O)cc2)c2ccccc2)cc1	–	–	–	–
O=C(Nc1ccc(OCC(=O)N2CCOCC2)cc1)Nc1cccc(Cl)c1	–	·	–	–
O=C(N/N=C/C(Cl)=C\c1ccccc1)c1cnccn1	–	45.3	·	–
O=C(C[C@@H]1C=C[C@@H](NC(=O)C2CCC2)[C@H](CO)O1)NC1CCC1	·	–	–	·
COc1ccc(NC(=O)c2cc3c(-c4ccc(OC)c(OC)c4)nn(C)c3s2)cc1OC	26	–	·	–
O=C(CNS(=O)(=O)c1ccc([N+](=O)[O-])cc1)N/N=C/c1ccc(O)cc1O	21.9	–	–	–
Oc1c(N=Nc2nn[nH]n2)ccc2ccccc12	30	·	–	·
COc1ccc(C(=O)Nc2ccc3c(c2)C(=O)N(C)[C@@H]2CC[C@H](CC(=O)NCC4CC4)O[C@H]2CO3)cc1	·	–	16	·
COCC(=O)N1CC[C@@H]2[C@H]1c1cc(-c3cccc(OC)c3)ccc1N(C)[C@H]2CO	·	·	13.5	·
COc1ccc(C(=O)COC(=O)c2ccc(OC)c(OC)c2)cc1OC	–	–	42	–
COc1ccccc1C#Cc1cnc2c(c1)C(=O)N([C@H](C)CO)C[C@@H](C)[C@@H](CN(C)C(C)=O)O2	·	–	–	·
O=C(CN1C(=O)S/C(=C\c2cc(Cl)c(O)c(Cl)c2)C1=O)Nc1ccccc1	76	–	–	–
COCC(=O)Nc1ccc2c(c1)C(=O)N(C)[C@@H]1CC[C@@H](CC(=O)NCc3ccc(OC)cc3)O[C@H]1CO2	·	–	·	·
Brc1ccc(N/N=C(/N=Nc2nn[nH]n2)c2ccccc2)cc1	13	·	–	–
CCc1ccccc1NC(=O)CN1CCN(CC(=O)NCc2ccc(Cl)cc2)CC1	–	–	13.6	–
COc1ccc(NC(=O)Nc2nc(C)cc(C)n2)c(OC)c1	–	–	11	–
CCOC(=O)c1ccc(N=c2sc(C(=O)OC)cc(=O)n2CCCN2CCOCC2)cc1	–	–	11!	–
COc1c(Br)cc(Br)cc1/C=N/n1c(C)nnc1C	–	–	·	5.6
COc1cc(/C=C2/C(=O)NN(c3ccc(C)c(Cl)c3)C2=O)cc([N+](=O)[O-])c1O	30	–	–	–
CCc1ccc(NC(=O)c2cc(C)on2)cc1	–	–	11	–
SMILES	FadD28 FP inh	BioA inh	TcdB GH inh	BH1578 lux ind
O=C(COC(=O)/C=C/c1ccco1)NCc1ccccc1	–	·	–	–
COCCNC(=O)C[C@H]1C[C@@H]2c3cc(NC(=O)Nc4ccccc4)ccc3O[C@@H]2[C@H](CO)O1	·	–	–	·
COc1ccc2c(c1)CC=C1C2CCC2(C)C(=O)C(=NO)CC12 (configuration not stated)	–	·	–	–
Cc1ccc(SCc2cc(=O)c3c(=O)n(-c4ccccc4)[nH]c3[nH]2)cc1	17	–	–	–
COc1cccc(NC(=O)Nc2nc(SC(C)(C)C)ns2)c1	21	–	–	–
C[C@@H]1CCCCO[C@H](CN(C)C)[C@@H](C)CN([C@@H](C)CO)C(=O)c2cc(NC(=O)Nc3ccccc3)ccc2O1	·	–	–	·
C[C@H](O)C#Cc1cnc2c(c1)C(=O)N([C@@H](C)CO)C[C@H](C)[C@@H](CN(C)CC1CCCCC1)O2	·	–	–	·
O=C(O)c1ccccc1NS(=O)(=O)c1ccc(NNC(=S)Nc2ccc(OC(F)F)cc2)c([N+](=O)[O-])c1	55	·	–	–
O=C(O)c1cc(-c2ccccc2Cl)n(-c2cccc(Cl)c2)n1	–	–	13	–
C[C@H](O)C#Cc1ccc2c(c1)O[C@@H](CN(C)C(=O)CC1CC1)[C@@H](C)CN([C@H](C)CO)S2(=O)=O	·	–	–	·
O=C(Nc1ccccc1F)N1C[C@@H]2N[C@H](C1)C2c1ccc(-c2ccccc2)cc1 (some centres not stated)	·	·	–	·
CC(Sc1nccn1C)C(=O)c1c(N)n(C)c(=O)n(C)c1=O (configuration not stated)	–	–	24	–
Cc1nn(CCOc2ccccc2)c(=O)n1-c1ccc(Cl)cc1	–	–	15	–
